ALDH1A1 block = qHTS Assay for Inhibitors of Aldehyde Dehydrogenase 1 (ALDH1A1). Potency, µM (doses to about 75.3 µM), inactives show at the top dose activity, negative = inhibition, most hits filed as inhibitors. 7.3% of 220,000 active. Purified ALDH1A1, NADH fluorescence, propionaldehyde substrate; active means well fitted inhibition curve with a large enough effect, not every such curve was filed as active; inconclusive means small, poorly fitted or top-dose-only effect, or another doubt; inactive means no such curve, though single readings can be large or run the other way;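 further: plate controls were no enzyme wells and a reference inhibitor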
Target sequence (P00352 whole entry, looked up): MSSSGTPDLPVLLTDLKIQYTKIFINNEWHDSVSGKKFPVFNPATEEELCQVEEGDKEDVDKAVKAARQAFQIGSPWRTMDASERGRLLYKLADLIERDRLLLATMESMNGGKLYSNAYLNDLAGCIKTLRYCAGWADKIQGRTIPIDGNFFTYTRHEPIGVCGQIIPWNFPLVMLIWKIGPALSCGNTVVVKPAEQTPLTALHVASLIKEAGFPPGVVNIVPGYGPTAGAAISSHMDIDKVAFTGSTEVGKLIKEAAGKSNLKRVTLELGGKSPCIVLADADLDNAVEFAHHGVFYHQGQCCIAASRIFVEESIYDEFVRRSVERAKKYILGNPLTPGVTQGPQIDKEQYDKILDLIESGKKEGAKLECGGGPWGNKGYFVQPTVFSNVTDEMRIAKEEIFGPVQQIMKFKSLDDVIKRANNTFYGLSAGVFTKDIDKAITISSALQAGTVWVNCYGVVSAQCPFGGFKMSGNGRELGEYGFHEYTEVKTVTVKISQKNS
KDM4E inh = qHTS Assay for Inhibitors of Human Jumonji Domain Containing 2E (JMJD2E) | JMJD2E catalytic domain, FDH-coupled NADH fluorescence (FDH is formaldehyde dehydrogenase) | AID 2147, 2009 | Potency, µM (series often up to 57.1 µM), inactives show top-dose activity change, negative = inhibition, hits mostly inhibitors | Lysine-specific demethylase 4E (Homo sapiens), B2RXH2 | 1.6% of 230,000 active; active means well fitted inhibition curve with a large enough effect, not every such curve was filed as active; inconclusive means small, poorly fitted or top-dose-only effect, or another doubt; inactive means no such curve, though single readings can be large or run the other way;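 further: 0% = wells with enzyme and -100% = buffer wells without enzyme; nearly all actives have a fitted effect of over 50% in size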
Tau fluor counter = Counterscreen qHTS for Inhibitors of Tau Fibril Formation, Fluorescence Polarization; 0.93% of 280,000 active; Potency, µM (titrated, usually from 57.7 µM), without a hit: at the highest dose activity change, negative = decrease; tau K18 P301L Alexa594 fluorescence, heparin fibrillization; AID 1463, 2008; further: nearly all actives have a fitted effect of over 55% in size
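Human tau K18 P301L (15 uM unlabeled, 0.24 uM Alexa 594-labeled) in 100 mM sodium acetate pH 7 with 20 uM heparin, 6 hr at 37 C. ThT 30 uM added, 1 hr ambient; Alexa 594 FP and total fluorescence read at 555/632 nm.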
Tau FP inhib = qHTS for Inhibitors of Tau Fibril Formation, Fluorescence Polarization. Microtubule-associated protein tau (Homo sapiens), P10636. K18 P301L tau heparin fibrillization, Alexa594 FP, 6 h. Potency, µM (highest dose often 57.7 µM), without a hit: at the highest dose activity, negative = inhibition, most hits filed as inhibitors. 0.39% of 280,000 active; further: nearly all actives have a fitted effect of over 55% in size
Target sequence (P10636 561-689 P618L limits assumed): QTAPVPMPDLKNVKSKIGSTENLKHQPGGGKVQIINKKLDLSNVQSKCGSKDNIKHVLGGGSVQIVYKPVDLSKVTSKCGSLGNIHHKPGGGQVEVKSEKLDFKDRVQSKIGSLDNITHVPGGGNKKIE
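Read-out: fluorescence polarization of Alexa 594-labeled tau (0.24 uM), 555 nm excitation, 632 nm emission. Mixtures held 15 uM unlabeled K18 P301L, compound and 20 uM heparin, pH 7 acetate buffer, incubated 6 hr at 37 C.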
Tau ThT inhib = qHTS for Inhibitors of Tau Fibril Formation, Thioflavin T Binding. Microtubule-associated protein tau (Homo sapiens), P10636. recombinant tau K18 P301L (four-repeat tau fragment), heparin-induced fibrillization, ThT fluorescence. Potency, µM (highest dose often 57.4 µM), for inactives: top-dose activity, negative = inhibition, hits mostly inhibitors. 2.1% of 270,000 active. AID 1460, 2008; further: nearly all actives have a fitted effect of over 55% in size
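Recombinant human tau K18 fragment […] carrying P301L, 15 uM unlabeled plus 0.24 uM Alexa 594-labeled, was fibrillized with 20 uM heparin in 100 mM sodium acetate pH 7 for 6 hr at 37 C; 30 uM ThT fluorescence read after 1 hr.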
HPGD block = qHTS Assay for Inhibitors of HPGD (15-Hydroxyprostaglandin Dehydrogenase) | purified HPGD, NADH fluorescence kinetic, PGE2 substrate | 4.3% of 150,000 active | Potency, µM, for inactives: at the top dose activity change, negative = inhibition, actives largely listed as inhibitors | 15-hydroxyprostaglandin dehydrogenase [NAD(+)] (Homo sapiens), P15428; active means well fitted inhibition curve with a large enough effect, not every such curve was filed as active; inconclusive means small, poorly fitted or top-dose-only effect, or another doubt; inactive means no such curve, though single readings can be large or run the other way
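NADH formation kinetics: reaction with 30 uM PGE2 and 1 mM NAD+ (final), 20 nM enzyme, Tris-HCl pH 8 with Tween 20, after 15 min compound preincubation at room temperature. Fluorescence change, last versus first of five reads.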
Starred values were filed as active, the others as inactive; ? = inconclusive; · = no result shown; [ ] = remark or other dose. This is a sample that favours compounds with a hit; in the whole collection about 9.9% have one here. Unless noted, the call rests on the fitted dose curve; in most records, active means well fitted curve in the direction sought with a large enough effect; inconclusive means small, poorly fitted or top-dose-only effect, or another doubt; inactive means no such curve, though single readings can be large; an effect the other way counts as inactive or inconclusive. Unless noted, on the % scale 0 is the no-effect control and ±100 the full control effect; potency means the concentration at half of the fitted maximal effect.

SMILES | ALDH1A1 block | KDM4E inh | Tau fluor counter | Tau FP inhib | Tau ThT inhib | HPGD block
C=CCN1C(=O)S/C(=C\c2ccc3c(c2)n(C)c(=O)n3C)C1=O | 0.282µM* | -7.1% | 0.5% | -6.1% | -0.1% | 13.7%
CN(Cc1ccccc1)C(=S)NC(=O)c1ccccc1 | 3.5% | 1.5% | -0.9% | -3.3% | -0.8% | ·
Cc1ccc(C2CC2C(=O)NNC(=S)Nc2cccc(Cl)c2)cc1 (stereo unspecified) | 7.08µM* | -9.2% | -26.2% | 13.1% | -14.2% | -25.5%
COc1ccc(-c2nn(-c3ccccc3)cc2C(=O)O)cc1OC | ? | -2.3% | 3.3% | 0.0% | 8.4% | ?
O=C(O)/C(=C\c1ccccc1)Cc1ccccc1 | -1.5%[13.5 µM] | · | · | · | · | -5.5%
COCCCNC(=O)C(C#N)c1nc2ccccc2nc1N1CCN(Cc2ccccc2)CC1 (stereo unspecified) | -11.4% | ? | -15.9% | 0.8% | ? | -9.4%
O=C(NCC1CCCO1)c1nc2c(nnn2Cc2ccccc2Cl)c(=O)[nH]1 (stereo unspecified) | 5.7% | 3.7% | 6.9% | 1.4% | 2.1% | 12.6µM*
c1csc(C(c2nnnn2C2CCCCC2)N2CCCC3(CCCCC3)C2)c1 (stereo unspecified) | 7.94µM* | 5.9% | -4.7% | -4.1% | -9.3% | -12.8%
CC1(C)COC(c2cc([N+](=O)[O-])ccc2Cl)=N1 | 3.5% | -1.7% | -7.5% | -8.3% | -8.6% | -6.6%
COc1ccc(NC(=O)CCCn2c(=O)c3cccn3c3ccccc32)c(OC)c1 | · | · | -15.3% | -8.1% | ? | ·
O=C(O)/C(Cc1cn[nH]n1)=N\O | ? | · | · | · | · | -5.9%
Cc1cc(C(=O)CSc2nn3c(=O)c(C(C)(C)C)nnc3s2)c(C)n1C | ? | 1.3% | -13.3% | 2.4% | -15.8% | ·
Cc1noc(C)c1-c1nnc(-c2ccc(OC(F)(F)F)cc2)o1 | 8.0% | -3.7% | -15.2% | 1.8% | -13.8% | ·
Cc1cccc(C(=O)NC(=S)NNC(=O)Cc2ccccc2)c1 | ? | -5.7% | -5.4% | -2.6% | -14.1% | -17.5%
CCCCN1C(=O)C(=Nc2cccc3cnccc23)c2ccccc21 | 0.631µM* | -9.6% | -8.6% | -6.0% | ? | ·
O=[N+]([O-])c1cccc(-c2ccc(C(=S)N3CCN(c4ccccc4)CC3)o2)c1 | · | -5.2% | ? | ? | 20µM* | ·
Cc1ccc(NC(=O)c2ncn(-c3ccccc3)n2)cc1Cl | · | · | -7.5% | -11.1% | ? | ·
Cc1ccc(NC(=O)c2cc(S(=O)(=O)N3CCOCC3)c(Cl)cc2Cl)cc1 | · | · | -1.9% | 2.5% | 7.0% | ·
Cc1cc(C)n(CC(=O)N/N=C/c2cc([N+](=O)[O-])ccc2O)n1 | -7.5% | 5.0% | -0.1% | 7.4% | 8.1% | ?
CSc1ccc(/C=N/NC(=O)CNc2cccc3ccccc23)cc1 | -1.6% | -15.7% | ? | 4.3% | ? | -15.3%
CCCOc1ccccc1Cn1c(=O)oc2ccc(C)cc21 | ? | 0.3% | -19.3% | -1.1% | -23.6% | 25.1µM*
C=CCN1C(=O)/C(=C/c2ccc(OC)cc2)S/C1=N/c1nccs1 | ? | 4.0% | -16.4% | -7.9% | -3.1% | -8.1%
Cc1cc(Nc2cccc(C(F)(F)F)c2)nc2ccc(NC(=O)c3cccnc3)cc12 | · | · | 8.91µM*[quencher] | ? | -17.4% | ·
COc1cccc(CNC(=O)CCNS(=O)(=O)c2ccc3c(c2)CCCC(=O)N3)c1 | · | · | -6.3% | 3.0% | 0.6% | ·
O=C(c1cccc(C(F)(F)F)c1)N(c1ccccn1)C1CCCCC1 | 4.0% | 0.5% | -14.3% | -0.1% | -8.3% | ·
SMILES | ALDH1A1 block | KDM4E inh | Tau fluor counter | Tau FP inhib | Tau ThT inhib | HPGD block
COc1ccc(-n2c(Cc3cccn3C)nnc2SCC(=O)Nc2ccc3c(c2)OCCO3)cc1 | 1µM* | 1.2% | 8.7% | 11.3% | 6.2% | -18.8%
CC1CCCCC1NC(=O)COC(=O)c1ccc2c(c1Cl)C(=O)c1ccccc1C2=O (stereo unspecified) | -16.0% | -15.0% | -26.5% | 3.9% | -17.5% | 15.8µM*
CCC1CCCCN1C(=O)COC(=O)c1cc(Br)ccc1Cl (stereo unspecified) | ? | -0.2% | -0.5% | 0.4% | -5.6% | ·
O=C(NCc1ccco1)c1ccc2c(c1)N(Cc1ccccc1)C(=O)c1ccccc1S2(=O)=O | · | · | ? | ? | -2.1% | ·
Oc1ccc(Cl)cc1-c1cc(-c2cccc(Br)c2)n[nH]1 | 0.7% | 1.7% | ? | ? | -14.3% | 3.16µM*
O=C(NCCc1ccccc1)C1CCN(S(=O)(=O)N2CCCC2)CC1 | ? | -4.0% | -7.0% | -4.7% | -1.1% | -9.4%
C/C(CC(=O)Nc1ccc(Cl)cc1Cl)=N\NC(N)=S | ? | -0.9% | -15.6% | 4.7% | -10.5% | -13.2%
C[C@@H](C(=O)O)c1ccc(C(=O)c2ccccc2)s1 | -15.6%[20.9 µM] | -2.1%[25.5 µM] | · | · | · | 14.1µM*
CCNS(=O)(=O)c1ccc(NC(=O)c2ccc(Cn3cc([N+](=O)[O-])cn3)o2)cc1 | 18.9µM* | 5.4% | 1.2% | -0.3% | 7.7% | ·
O=C(c1ccc(-n2cccc2)cc1)N1CCN(Cc2ccccc2)CC1 | -10.1% | 5.3% | 3.5% | 2.4% | -2.1% | -11.7%
COc1ccc(C(=O)Nc2ccc(NC(=O)c3cccs3)cc2)cc1Cl | 2.1% | ? | -9.6% | -8.3% | ? | ?
O=C(O)c1cc(-c2ccc(/C=C3/SC(=S)N(Cc4ccccc4)C3=O)o2)ccc1Cl | 0.0891µM* | 4.9% | 1.9% | -6.2% | 10µM* | ·
Cc1ccccc1C(=O)NC(=S)Nc1sc2c(c1C#N)CCC(C)C2 (stereo unspecified) | 10µM* | 5.2% | -23.2% | -3.7% | ? | -21.1%
CCOC(=O)C(=O)/C(=C\N(C)C)c1onc(-c2c(F)cccc2Cl)c1C(=O)OC | -11.1% | 3.1% | -2.2% | 7.8% | -3.5% | 10µM*
O=C(CSc1nnc(SCc2ccccc2Cl)s1)N/N=C/c1c[nH]c2ccccc12 | -6.3% | 1.8% | 14.1µM*[quencher] | ? | -13.4% | -8.1%
CC1(C)Cc2[nH]c(=S)c(C#N)cc2CO1 | 2.24µM* | 12.6µM* | 5.2% | -4.2% | -14.3% | 25.1µM*
